The results in this text go back to PubChem BioAssay (EPA / NIEHS).

By AC50 is commonly meant the midpoint of the concentration-response curve, whichever way the signal moves.

Assay [1] can be described thus: ATG_PBREM_CIS: Attagene CIS-FACTORIAL HepG2 Assay for human Phenobarbital-responsive Enhancer Module (PBREM) (AID 2282955). The settings on record: HepG2 PBREM cis-reporter, Attagene multiplexed transcription; actives raise or lower the signal. An outline of the steps: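 Cells were transfected with cis-element reporter units and treated for 24 h, after which RNA was extracted and reporter transcripts measured by RT-PCR and capillary electrophoresis.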

The target of assay [2] is Paired box protein Pax-6 (Homo sapiens) (UniProt P26367). Briefly: ATG_Pax6_CIS: Attagene CIS-FACTORIAL HepG2 Assay for human Paired Box 6 (PAX6) (AID 2282956). Conditions: HepG2 CIS-FACTORIAL PAX6 reporter transcription, RNA readout; actives raise or lower the signal. An outline of the steps:
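DMSO-referenced bidirectional fits of reporter mRNA fluorescence; HepG2 with transient cis-promoter MRTUs, 24 h post-dose, RT-PCR plus capillary electrophoresis detection.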

A short description of assay [3]: ATG_PXRE_CIS: Attagene CIS-FACTORIAL HepG2 Assay for human Pregnane X Receptor Element (PXRE) (AID 2282957). Conditions: HepG2 Attagene CIS-FACTORIAL PXRE reporter, mRNA; actives raise or lower the signal. Summed up: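 After a 24 h chemical incubation, total RNA from transfected HepG2 cells was reverse-transcribed and reporter cDNA amplified, FAM-labeled, HpaI-digested and sized by capillary electrophoresis. DMSO served as baseline for bidirectional curve fitting.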

Assay [4] in a line: ATG_PPRE_CIS: Attagene CIS-FACTORIAL HepG2 Assay for human Peroxisome Proliferator-activated Response Element (PPRE) (AID 2282958). Conditions: HepG2 PPRE cis-element reporter, Attagene transcription factor profiling; actives raise or lower the signal. Summed up: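 In this cell-based multiplex, a PPRE cis element drives a reporter sequence in transiently transfected HepG2 cells. Following 24 h treatment, labeled cDNA amplicons are sized and quantified by capillary electrophoresis, with DMSO defining baseline.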

Assay [5] in a line: ATG_RORE_CIS: Attagene CIS-FACTORIAL HepG2 Assay for human RAR-related Orphan Receptor Element (RORE) (AID 2282959). The settings on record: HepG2 Attagene cis-factorial RORE reporter, mRNA; actives raise or lower the signal. Summed up:
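Endogenous factor activity at a cis response element is read as reporter transcript levels in HepG2 cells, 24 h post-dose. Transcripts are quantified by RT-PCR with capillary electrophoresis, and data fitted in both directions against DMSO.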

A short description of assay [6]: ATG_Sox_CIS: Attagene CIS-FACTORIAL HepG2 Assay for human SRY-box transcription factor (SOX) (AID 2282960). The settings on record: HepG2 Attagene cis-factorial SOX reporter, mRNA; actives raise or lower the signal. Summed up: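 Measures mRNA induction of a SOX1-associated reporter in HepG2 after 24 h dosing. Fluorescently labelled RT-PCR fragments are separated by capillary electrophoresis, and gain or loss relative to DMSO control is fitted.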

The target of assay [7] is Transcription factor Sp1 (Homo sapiens) (UniProt P08047). Briefly: ATG_Sp1_CIS: Attagene CIS-FACTORIAL HepG2 Assay for human Specificity Protein 1 (Sp1) (AID 2282961). The settings on record: HepG2 Sp1 cis-reporter transcription, actives raise or lower the signal. An outline of the steps:
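Cells: HepG2, transiently transfected with cis-regulated multiplexed reporters. Exposure: 24 h. Detection: reporter transcripts amplified, fluorescently labeled, restriction-digested and sized by capillary electrophoresis. Analysis: bidirectional fit relative to DMSO.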

Assay [8] is described as follows: ATG_SREBP_CIS: Attagene CIS-FACTORIAL HepG2 Assay for human Sterol Regulatory Element Binding (SREBP) (AID 2282962). The settings on record: HepG2 Attagene cis-factorial SREBP reporter, mRNA; actives raise or lower the signal. An outline of the steps: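 In this cis-format assay, HepG2 liver cells express reporters controlled by promoter elements responsive to native transcription factors. Exposure lasts 24 h; reporter mRNA fluorescence from capillary electrophoresis gives the signal, fitted bidirectionally against DMSO.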

The target of assay [9] is Signal transducer and activator of transcription 3 (Homo sapiens) (UniProt P40763). Kind of assay: ATG_STAT3_CIS: Attagene CIS-FACTORIAL HepG2 Assay for human Signal Transducer and Activator of Transcription 3 (STAT3) (AID 2282963). The settings on record: HepG2, Attagene cis-factorial STAT3 reporter transcription; actives raise or lower the signal. Summed up: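 Readout: fluorescent reporter mRNA fragments resolved by capillary electrophoresis. Setup: HepG2 transfected with MRTUs reporting endogenous transcription-factor activity, dosed 24 h. Gain or loss of signal fitted bidirectionally against DMSO control.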
Signal transducer and activator of transcription 3 (Homo sapiens), sequence (P40763 whole entry, looked up, the tested form may be a part): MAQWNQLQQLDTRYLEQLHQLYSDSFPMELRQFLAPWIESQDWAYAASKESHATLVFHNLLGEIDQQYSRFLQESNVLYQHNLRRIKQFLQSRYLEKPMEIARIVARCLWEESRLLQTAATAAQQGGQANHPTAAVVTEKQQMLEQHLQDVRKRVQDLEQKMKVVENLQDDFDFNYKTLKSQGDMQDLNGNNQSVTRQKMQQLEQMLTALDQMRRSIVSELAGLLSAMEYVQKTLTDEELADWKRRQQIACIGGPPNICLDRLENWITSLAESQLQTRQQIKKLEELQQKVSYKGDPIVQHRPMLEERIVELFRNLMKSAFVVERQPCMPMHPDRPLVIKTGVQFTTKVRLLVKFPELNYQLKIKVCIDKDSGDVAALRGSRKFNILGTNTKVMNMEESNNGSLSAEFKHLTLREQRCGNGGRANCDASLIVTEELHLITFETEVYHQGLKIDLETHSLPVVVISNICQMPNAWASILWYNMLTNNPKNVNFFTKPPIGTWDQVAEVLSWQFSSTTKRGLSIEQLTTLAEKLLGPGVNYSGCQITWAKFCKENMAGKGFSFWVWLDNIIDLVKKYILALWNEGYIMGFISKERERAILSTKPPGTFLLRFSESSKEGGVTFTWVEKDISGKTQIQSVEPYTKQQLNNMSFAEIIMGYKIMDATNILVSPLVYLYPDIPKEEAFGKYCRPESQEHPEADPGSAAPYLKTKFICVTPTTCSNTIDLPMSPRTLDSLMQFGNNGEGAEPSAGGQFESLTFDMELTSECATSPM

Assay [10] can be described thus: ATG_TA_CIS: Attagene CIS-FACTORIAL HepG2 Assay for human TA Basal Promoter (AID 2282964). Conditions: HepG2 Attagene CIS-factorial TA basal promoter reporter; actives raise or lower the signal. An outline of the steps:
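Read-out: fluorescent reporter-transcript fragments resolved by capillary electrophoresis after RT-PCR and HpaI digestion. Source: HepG2 cells carrying transiently transfected multi-reporter cis constructs, treated 24 h. Endpoint fitted bidirectionally relative to DMSO.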

Assay [11] in a line: ATG_TCF_b_cat_CIS: Attagene CIS-FACTORIAL HepG2 Assay for human T-Cell-Factor with beta-catenin (TCF/b-cat) (AID 2282965). The settings on record: HepG2 TCF/beta-catenin cis-reporter transcription, actives raise or lower the signal. An outline of the steps:
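HepG2, transient MRTU transfection, cis-element-driven reporters (endogenous TFs). 24 h compound exposure. Readout: reporter mRNA by RT-PCR + 6-FAM primer extension, HpaI digest, capillary electrophoresis. Gain/loss fit vs DMSO baseline.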

The nature of assay [12]: ATG_TAL_CIS: Attagene CIS-FACTORIAL HepG2 Assay for human TAL Basal Promoter (AID 2282966).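 Also: background control endpoint measuring basal TAL promoter reporter mRNA not a specific factor.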 Conditions: HepG2 Attagene cis-factorial TAL promoter reporter; actives raise or lower the signal. Summed up: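 Basal-promoter background-control endpoint from a multiplexed HepG2 reporter panel. Cells were exposed 24 h, then reporter mRNA was read by RT-PCR/CE fluorescence and fitted in both directions relative to DMSO.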

Assay [13] can be described thus: ATG_TGFb_CIS: Attagene CIS-FACTORIAL HepG2 Assay for human Transforming Growth Factor (TGF) (AID 2282967). Conditions: HepG2 Attagene CIS TGFb reporter, mRNA transcription; actives raise or lower the signal. Summed up:
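Transient MRTU transfection of HepG2 (FuGene 6). Dose 24 h. TriZol RNA, oligo(dT) RT, PCR, 6-FAM primer extension, HpaI cut, CE. Bidirectional fit, DMSO = baseline.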

Assay [14] has as its target Estrogen receptor (Homo sapiens) (UniProt P03372). Briefly: ATG_ERa_TRANS: Attagene TRANS-FACTORIAL HepG2 Assay for human Estrogen Receptor alpha (ERa) (AID 2282970; active = hit-call score of the fitted dose curve at least 0.9, where 1 is the maximum). Conditions: HepG2 Attagene TRANS ERa GAL4 reporter, mRNA. An outline of the steps: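 Gal4-fusion ERa transactivation, measured as reporter transcript level in transiently transfected HepG2 cells. Exposure 24 h; RT-PCR plus capillary electrophoresis with fluorescence detection.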

For assay [15], the target named is Steroid hormone receptor ERR1 (Homo sapiens) (UniProt P11474). Briefly: ATG_ERRa_TRANS: Attagene TRANS-FACTORIAL HepG2 Assay for human Estrogen-Related Receptor alpha (ERRa) (AID 2282971; active = hit-call score of the fitted dose curve at least 0.9, where 1 is the maximum). Conditions: HepG2 Attagene TRANS reporter, ERRa transactivation. An outline of the steps: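 HepG2 cells transiently transfected with GAL4-UAS reporter units and chimeric NR-Gal4 constructs; after 24 hour compound incubation, reporter mRNA quantified by RT-PCR, fluorescent labelling and capillary electrophoresis, gain of signal versus DMSO.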
Steroid hormone receptor ERR1 (Homo sapiens), sequence (P11474 whole entry, looked up, the tested form may be a part): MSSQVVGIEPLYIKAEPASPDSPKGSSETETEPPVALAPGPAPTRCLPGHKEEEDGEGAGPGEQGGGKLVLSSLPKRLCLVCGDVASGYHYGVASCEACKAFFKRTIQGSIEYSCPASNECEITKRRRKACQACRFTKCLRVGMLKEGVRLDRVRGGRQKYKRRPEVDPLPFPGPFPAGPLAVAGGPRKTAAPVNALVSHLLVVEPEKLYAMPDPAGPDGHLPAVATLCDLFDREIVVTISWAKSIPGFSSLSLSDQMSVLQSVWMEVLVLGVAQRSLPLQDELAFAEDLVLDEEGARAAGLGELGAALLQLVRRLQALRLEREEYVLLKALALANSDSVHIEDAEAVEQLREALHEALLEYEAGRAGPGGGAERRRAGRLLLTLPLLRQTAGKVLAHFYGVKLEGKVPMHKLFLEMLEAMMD

Assay [16] deals with X-box-binding protein 1 (Homo sapiens) (UniProt P17861). Kind of assay: ATG_Xbp1_CIS: Attagene CIS-FACTORIAL HepG2 Assay for human X-box Binding Protein 1 (XBP1) (AID 2282972). Conditions: HepG2 XBP1 cis-element reporter, Attagene multiplex; actives raise or lower the signal. An outline of the steps:
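Changes in reporter transcript abundance, read by RT-PCR and capillary electrophoresis, reflect endogenous transcription factor activity. Transfected HepG2 cells received compound for 24 hours; DMSO defined baseline for bidirectional analysis.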

Assay [17] can be described thus: ATG_VDRE_CIS: Attagene CIS-FACTORIAL HepG2 Assay for human Vitamin D Receptor Element (VDRE) (AID 2282968). The settings on record: HepG2 VDRE cis-reporter transcription, actives raise or lower the signal. Summed up: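 Transient MRTU transfection of HepG2, 24 h compound exposure. Readout: reporter transcripts via RT-PCR and capillary electrophoresis, fluorescence. Bidirectional fit vs DMSO.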

Assay [18] can be described thus: ATG_M_19_TRANS: Attagene TRANS-FACTORIAL HepG2 Assay for M19 Transcription Factor (Internal Marker) (AID 2282974; active = hit-call score of the fitted dose curve at least 0.9, where 1 is the maximum). Conditions: HepG2 Attagene TRANS-FACTORIAL M19 internal marker reporter. An outline of the steps:
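Reporter mRNA induction was measured in transfected HepG2 cells 24 h after dosing. Endpoint fitted upward relative to DMSO and serves as a background control within the multiplexed TRANS panel.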

Assay [19] in a line: ATG_GAL4_TRANS: Attagene TRANS-FACTORIAL HepG2 Assay for GAL4 (Internal Marker) (AID 2282976; active = hit-call score of the fitted dose curve at least 0.9, where 1 is the maximum). The settings on record: HepG2 Attagene TRANS GAL4 internal marker reporter. Summed up: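 Background-control readout: GAL4-UAS reporter transcript in transiently transfected HepG2 cells after 24 h compound exposure. Measured by RT-PCR, 6-FAM primer extension, HpaI digest and capillary electrophoresis; gain-of-signal fit versus DMSO.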

Records with an inconclusive call do not appear. Activity calls are given as the source filed them. The calls were made as follows, unless noted: active = hit-call score of the fitted dose curve at least 0.9, where 1 is the maximum; inactive = score below 0.9.

Paired box protein Pax-6 (Homo sapiens), sequence (P26367 whole entry, looked up): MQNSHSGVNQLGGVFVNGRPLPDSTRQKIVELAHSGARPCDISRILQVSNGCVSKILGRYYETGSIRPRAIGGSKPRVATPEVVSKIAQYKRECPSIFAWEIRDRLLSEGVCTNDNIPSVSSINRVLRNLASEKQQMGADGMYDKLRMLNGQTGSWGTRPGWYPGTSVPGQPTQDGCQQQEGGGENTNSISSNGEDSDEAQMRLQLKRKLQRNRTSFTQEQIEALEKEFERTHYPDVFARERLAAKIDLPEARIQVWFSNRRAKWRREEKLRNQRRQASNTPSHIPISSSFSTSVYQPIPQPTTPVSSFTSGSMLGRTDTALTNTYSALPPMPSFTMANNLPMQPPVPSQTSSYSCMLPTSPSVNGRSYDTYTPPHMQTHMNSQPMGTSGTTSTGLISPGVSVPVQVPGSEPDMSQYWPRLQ
Estrogen receptor (Homo sapiens), sequence (P03372 whole entry, looked up, the tested form may be a part): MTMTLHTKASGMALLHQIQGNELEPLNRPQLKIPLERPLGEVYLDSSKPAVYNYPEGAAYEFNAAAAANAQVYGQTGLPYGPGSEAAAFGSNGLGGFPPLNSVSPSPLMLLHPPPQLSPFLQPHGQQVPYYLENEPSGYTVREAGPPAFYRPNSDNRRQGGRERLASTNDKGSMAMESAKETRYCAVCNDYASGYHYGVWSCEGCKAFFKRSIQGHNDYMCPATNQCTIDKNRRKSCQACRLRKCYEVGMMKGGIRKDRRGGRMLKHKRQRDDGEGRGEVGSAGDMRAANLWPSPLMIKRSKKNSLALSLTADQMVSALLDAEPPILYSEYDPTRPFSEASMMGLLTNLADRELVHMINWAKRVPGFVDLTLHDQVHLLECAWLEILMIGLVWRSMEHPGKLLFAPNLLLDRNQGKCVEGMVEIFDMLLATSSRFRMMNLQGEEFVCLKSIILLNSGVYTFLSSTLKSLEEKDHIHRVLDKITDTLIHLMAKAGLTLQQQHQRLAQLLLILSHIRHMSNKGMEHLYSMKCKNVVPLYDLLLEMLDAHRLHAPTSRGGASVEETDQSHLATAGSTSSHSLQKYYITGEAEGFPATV
Transcription factor Sp1 (Homo sapiens), sequence (P08047 whole entry, looked up): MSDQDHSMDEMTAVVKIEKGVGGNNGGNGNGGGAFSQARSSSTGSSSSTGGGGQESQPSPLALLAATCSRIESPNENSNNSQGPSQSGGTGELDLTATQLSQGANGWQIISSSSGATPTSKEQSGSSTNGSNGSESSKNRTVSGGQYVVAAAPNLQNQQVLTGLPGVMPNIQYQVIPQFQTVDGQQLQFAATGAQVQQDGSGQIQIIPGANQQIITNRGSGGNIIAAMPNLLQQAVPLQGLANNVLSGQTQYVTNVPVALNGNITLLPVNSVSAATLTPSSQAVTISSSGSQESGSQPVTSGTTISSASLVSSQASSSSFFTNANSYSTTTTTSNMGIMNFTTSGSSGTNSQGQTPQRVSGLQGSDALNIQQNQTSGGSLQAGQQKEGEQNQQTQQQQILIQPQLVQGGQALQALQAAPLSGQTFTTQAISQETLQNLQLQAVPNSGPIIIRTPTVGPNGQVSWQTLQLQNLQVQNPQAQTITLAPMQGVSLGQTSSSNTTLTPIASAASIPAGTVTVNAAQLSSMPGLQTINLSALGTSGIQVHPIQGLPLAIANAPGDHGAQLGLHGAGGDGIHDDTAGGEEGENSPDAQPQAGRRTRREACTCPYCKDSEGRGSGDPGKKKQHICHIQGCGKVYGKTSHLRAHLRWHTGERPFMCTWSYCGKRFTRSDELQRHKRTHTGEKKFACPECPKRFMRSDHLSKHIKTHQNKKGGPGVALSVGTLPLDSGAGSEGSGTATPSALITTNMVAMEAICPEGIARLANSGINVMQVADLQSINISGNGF
X-box-binding protein 1 (Homo sapiens), sequence (P17861 whole entry, looked up): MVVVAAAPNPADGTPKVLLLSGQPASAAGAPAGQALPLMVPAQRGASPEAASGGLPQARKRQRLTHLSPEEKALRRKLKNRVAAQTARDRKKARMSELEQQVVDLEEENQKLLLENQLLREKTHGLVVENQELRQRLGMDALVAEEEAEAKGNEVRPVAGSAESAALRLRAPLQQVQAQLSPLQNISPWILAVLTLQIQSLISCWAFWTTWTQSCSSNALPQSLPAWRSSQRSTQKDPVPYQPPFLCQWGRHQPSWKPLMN

Consider `CCCCC(CC)COC(=O)/C=C/c1ccc(OC)cc1` (centres undefined), for which the outcome in [1], in assay [2], in assay [4], in [5], in assay [6] and in assay [7] was inactive. In addition, the result in assay [8], in [9], in assay [10], in assay [11], in assay [12] and in assay [13] was inactive. Also, the compound was classed as inactive in assay [14], in assay [15] and in assay [16]. Further, the AC50 in assay [3] is 39.4 µM (active).
Turning to `CCC(=O)C1CC(C(C)C)CC=C1C` (centres undefined), the result in assay [1], in [2], in assay [4], in assay [5], in assay [6] and in assay [7] was inactive. Moreover, the call in assay [8], in assay [9], in assay [11], in assay [12], in [13] and in assay [14] was inactive. Moreover, in [3], the AC50 is 4.33 µM (active).
As for `CC(CC=O)CC(C)(C)C` (centres undefined), the result in assay [1], in assay [2], in assay [4], in [5], in assay [6] and in [7] was inactive. In addition, the compound was called inactive in assay [8], in [9], in assay [10], in assay [11], in [12] and in assay [13]. For the same compound, the compound was classed as inactive in [17], in [14], in assay [16], in assay [18] and in assay [19]. The half-maximal activity concentration (AC50) in assay [3] was 8.08 µM (active).
For `CC(=O)OC/C=C(/C)CCC=C(C)C`, the outcome in assay [1], in assay [2], in assay [3], in assay [4], in [5] and in assay [6] was inactive. For the same compound, the compound was classed as inactive in assay [7], in assay [8], in assay [9], in assay [10], in [11] and in assay [12]. Besides, the call in assay [13], in assay [14], in assay [16], in [18] and in assay [19] was inactive.
